Screening results: PubChem BioAssay, several laboratories
Mtb hypoxia inh – reduces hypoxia-regulated biosensor signal in M. tuberculosis; M. tuberculosis hypoxia-regulated fluorescent reporter, fluorescence; fluorescence inhibition, % (test concentration not listed); 0.1% of 300,000 active; AID 1159583; in the data active = fluorescence inhibition mostly above about 23%, no sharp cut-off; inactive = mostly below about 17%
PrP UTR inh – suppresses PrP 5' UTR mRNA reporter expression; 0.35% of 340,000 active; cell-based PrP 5' UTR mRNA reporter, plate reader; AID 488862; inhibition, % (no concentration beside the values); in the data active = inhibition above about 52%; note: 0 = median of the neutral control wells
SARS 3CLpro inh – SARS-CoV 3CLpro protease inhibition; P0C6X7; recombinant SARS-CoV 3CLpro, quenched FRET peptide cleavage; inhibition, % at 6 µM; 0.14% of 290,000 active; in the data active = inhibition above about 12%
PrPC TRFRET – inhibitors of human cell surface prion protein PrPC. P04156. TR-FRET read-out. inhibition, % at 13.8 µM. 0.43% of 370,000 active. AID 720596; in the data active = inhibition above about 24%; note: 0% = median of the test wells and 100% = reference compound wells
MazF activator – activators of E. coli MazEF toxin-antitoxin RNase. FAM/BHQ RNA-DNA oligo cleavage fluorescence, 5 h. activation, % at 20 µM. 0.32% of 350,000 active; in the data active = activation above about 50%
Target sequence (P0AE70 whole entry, looked up): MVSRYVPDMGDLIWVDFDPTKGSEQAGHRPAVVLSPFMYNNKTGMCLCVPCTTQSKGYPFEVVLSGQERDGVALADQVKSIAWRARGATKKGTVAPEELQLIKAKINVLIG
DUSP3 inh – blocks human VHR1 dual specificity phosphatase; P51452; recombinant VHR phosphatase, pNPP absorbance; inhibition, % at 13.3 µM; 0.52% of 290,000 active; AID 1654; in the data active = inhibition above about 50%
Target sequence (P51452 whole entry, looked up): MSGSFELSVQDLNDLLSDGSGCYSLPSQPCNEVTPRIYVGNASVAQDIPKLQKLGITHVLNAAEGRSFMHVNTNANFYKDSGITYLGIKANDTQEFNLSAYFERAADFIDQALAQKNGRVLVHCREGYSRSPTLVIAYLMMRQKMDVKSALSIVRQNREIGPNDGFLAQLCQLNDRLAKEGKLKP
An asterisk follows results filed as active; · = no result given. Most compounds without a hit are left out; they make up all but 1.5% or so of the library.

SMILES | Mtb hypoxia inh | PrP UTR inh | SARS 3CLpro inh | PrPC TRFRET | MazF activator | DUSP3 inh
COc1ccc(-c2nnc(SCc3nc4ccccc4s3)n2C(C)C)cc1 | 45* | -52 | 2 | -2 | -3 | -16
CC(=O)Nc1cc(OC(C)=O)c2nonc2c1OC(C)=O | 20 | -14 | 37* | 17 | 2 | 8
CCc1ccc(NS(=O)(=O)c2ccc3[nH]cc(C(=O)N4CCc5ccccc54)c(=O)c3c2)cc1 | · | -34 | 6 | 0 | -4 | -4
C[C@H](CO)N1C[C@H](C)[C@H](CN(C)S(C)(=O)=O)OCc2cnnn2CCCC1=O | · | · | · | 2 | 68* | ·
COC(=O)c1ccc(NC(=O)Cn2nc(-c3ccncc3)nc2SCC(=O)Nc2nccs2)cc1 | -12 | -3 | 3 | -4 | 56* | 35
COc1cc2[nH]c(=S)nc(NC3CCCCCC3)c2cc1OC | 4 | -3 | 1 | 25* | 4 | 16
CCOC(=O)c1nc(NNC(=O)c2ccc([N+](=O)[O-])cc2)sc1C | -5 | -4 | -4 | -11 | 2 | 51*
Oc1c(Cl)cc(Cl)cc1C=Nc1ccc(N2CCOCC2)cc1 | 16 | -12 | 1 | -8 | -98 | 60*
NC(=NOC(=O)c1ccc(Cl)cc1[N+](=O)[O-])c1ccccn1 | 4 | · | · | · | · | ·
CCOC(=O)/C=c1\s/c(=C\c2ccc3cc(OC)ccc3c2)c(=O)n1CC(=O)NCC1CCCO1 (stereo unspecified) | · | -3 | -3 | -7 | 170* | 20
CC(N)c1csc(Nc2ccc(C(=O)c3ccccc3)cc2)n1 (stereo unspecified) | · | · | · | -14 | · | ·
Cc1cc(C=C2C(=O)c3ccccc3C2=O)c(C)n1-c1ccc(C(=O)O)cc1 | 6 | -29 | 6 | 0 | -12 | 17
Nc1c(C(=O)NCC2CCCO2)sc2nc3c(c(-c4ccco4)c12)CC/C3=C\c1ccco1 (stereo unspecified) | 10 | -3 | 1 | -7 | 5 | 101*
Cc1ccc(C=NNC(=O)c2c[nH]c3ccccc23)o1 | 10 | · | · | · | · | ·
O=C(NCCCN1CCCCC1)c1ccc(CS(=O)c2ccc(F)cc2)o1 (stereo unspecified) | 2 | -7 | -5 | 4 | 10 | 52*
c1ccc(-c2nnc(-c3ccccn3)c(-c3ccccn3)n2)nc1 | -14 | · | 0 | -16 | 2 | -3
O=C(Nc1ccc(Br)cn1)c1ccc(Cl)s1 | -4 | -147 | -4 | 14 | 0 | 52*
N#Cc1ccc(C2=CC(=O)CC(c3ccc(Cl)cc3)C2)cc1 (stereo unspecified) | 8 | · | · | · | · | ·
O=C(NCCN1CCOCC1)c1cc([N+](=O)[O-])ccc1Cl | 8 | -31 | -1 | -26 | 4 | 50*
COc1cccc(NC(=O)c2ccc(-c3ccc([N+](=O)[O-])cc3)o2)c1 | 6 | -39 | 3 | -16 | 276* | 35
COc1cc(/C=N/NC(=Nc2ccc(C)cc2)c2nc3ccccc3s2)ccc1O | · | 77* | 0 | 4 | -3 | 15
COc1ccccc1-c1nc2n(n1)C(c1ccccc1Cl)C(C(N)=O)=C(C)N2 (stereo unspecified) | · | -4 | -4 | -5 | 8 | 38
Clc1ccc(-c2nc(C=NN3CCOCC3)c3ccccn23)cc1 | 6 | · | · | · | · | ·
CCOC(=O)Cc1cc(=O)[nH]c(N=C(N)Nc2ccc(C)c(C)c2)n1 | 12 | · | · | · | · | ·
CC1CCN(c2ccc(-c3cccs3)nn2)CC1 | 4 | 80* | 6 | -1 | 7 | -9
O=C(CC(SCCO)c1ccc([N+](=O)[O-])cc1)c1ccco1 (stereo unspecified) | 16 | -7 | -1 | 3 | -4 | 7
O=C(NN=Cc1ccccn1)c1cccs1 | 2 | · | · | · | · | ·
CCC(=O)Nc1cccc(C2=NOC3(C2)CC(C(N)=O)N(C(=O)c2cc([N+](=O)[O-])cc([N+](=O)[O-])c2)C3)c1 (stereo unspecified) | 2 | · | · | · | · | ·
CC=CC(C)=CC(C)C(=O)CC(O)CC1CC(=O)NC(=O)C1 (stereo unspecified) | · | · | · | 46* | 3 | ·
